HIV Env fusion – blocks HIV Env-driven cell-cell fusion; inhibition, % at 12.3 µM; actives 1.1% (n = 360,000); HeLa-JRFL Env/CEM21 cell fusion, luciferase; AID 651610;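 active means mean replicate inhibition score of at least 50 and every replicate individually at or above 50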;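 further: 0% = plate neutral controls and 100% = maraviroc near 300 nM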
AF4-AF9 inh – blocks AF4 peptide binding to human AF9; AID 651704; actives 0.47% (n = 350,000); P42568; inhibition, % at 10 µM; AlphaScreen, biotin-AF4 peptide binding to FLAG-AF9;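 active means every replicate reaching a set inhibition limit, whatever the replicate mean, cut at about 25% in these data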;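 further: 0% = plate neutral control median and 100% = total signal loss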
Target sequence (P42568 whole entry, looked up): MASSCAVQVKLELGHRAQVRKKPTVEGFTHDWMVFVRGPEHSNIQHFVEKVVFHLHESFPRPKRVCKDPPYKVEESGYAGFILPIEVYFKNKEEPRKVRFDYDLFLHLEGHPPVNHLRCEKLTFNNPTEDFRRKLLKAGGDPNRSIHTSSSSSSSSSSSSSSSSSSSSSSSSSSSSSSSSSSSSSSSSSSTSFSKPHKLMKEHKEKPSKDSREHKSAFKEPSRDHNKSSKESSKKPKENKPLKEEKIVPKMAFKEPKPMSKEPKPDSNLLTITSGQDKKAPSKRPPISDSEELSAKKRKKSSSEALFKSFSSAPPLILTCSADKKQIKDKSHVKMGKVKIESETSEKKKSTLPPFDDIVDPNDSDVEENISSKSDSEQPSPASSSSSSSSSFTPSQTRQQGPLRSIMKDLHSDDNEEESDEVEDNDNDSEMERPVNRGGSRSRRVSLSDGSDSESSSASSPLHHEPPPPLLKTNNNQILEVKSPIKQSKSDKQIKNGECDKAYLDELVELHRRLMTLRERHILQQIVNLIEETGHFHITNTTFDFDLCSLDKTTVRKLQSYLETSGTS
PGC1a acetyl inh – PGC1a acetylation modulation, inhibitor mode | U2OS PGC1a acetylation, AlphaScreen anti-acetyl-lysine; with virally co-expressed GCN5 acetyltransferase | inhibition, % at 15.6 µM | actives 0.17% (n = 350,000);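 active means every replicate shows inhibition of at least 40%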;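 further: 0% = neutral control wells and 100% = positive control wells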
NSD2 HMT inh – NSD2 (human) methyltransferase inhibition. O96028. NSD2 peptide methylation, AlphaScreen, 120 min. inhibition, % at 12.5 µM. actives 0.54% (n = 310,000); in the data active means inhibition above about 50%
GSIS activator – GLuc luminescence reporter in INS-1E cells, primary screen for activators of glucose-dependent secretion of insulin | INS-1E GLuc reporter insulin secretion, 2-3 h | activation, % at 16.6 µM | actives 0.61% (n = 370,000);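 active means lowest replicate activation of at least 40%, so every replicate reaches that level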;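 further: 0% = median of neutral control wells and 100% = median of IBMX positive control wells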
The depositor's hits bear a star; ? = inconclusive; . = no result given; [ ] = dose if it differs, or a comment. Shown are actives, neighbours in structure and some others; about 2.1% of the full set was active somewhere.

SMILES	HIV Env fusion	AF4-AF9 inh	PGC1a acetyl inh	NSD2 HMT inh	GSIS activator
Cc1ccc(S(=O)(=O)N2CC3(O)CN(C(=O)OC(C)C)N(C(=O)OC(C)C)CC3(OC(=O)NC3CC3)C2)cc1 (stereo not given)	-13	-6	.	-2	-1
O=C(c1ccccc1)N1CCSC1=S	-3	.	.	-2	.
NNC(=O)c1cccc(O)c1	?	.	13	-3	43*
COCC(=O)N1CC2(CN(Cc3ccccc3Cl)C2)c2c([nH]c3cc(OC)ccc23)[C@@H]1CO	.	2	-2	.	-8
CC(=O)c1ccc(N2CCN(c3ccc(C(N)=O)cc3[N+](=O)[O-])CC2)cc1	27	-3	.	-3	5
O=C(c1cccnc1)N1CCCCN2[C@@H](CO)[C@H](c3ccc(C#Cc4ccccn4)cc3)[C@@H]2C1	.	-6	7	.	2
CON(C)c1nc(OCCNC(=O)OCc2ccc(Cl)cc2C)nc(N(C)C)n1	150*	.	-9	-2	.
CC[C@]12C(=O)N(C)C[C@H]([C@@H]3C(=O)N(Cc4ccccc4)C(=O)[C@@H]31)N2C(=O)c1ccc(C(C)(C)C)cc1	58*	4	-16	.	-12
CCN1C[C@@H]2[C@@H]3C(=O)N(Cc4ccccc4)C(=O)[C@@H]3[C@](CC)(C1=O)N2C(=O)c1ccc(C(C)(C)C)cc1	68*	.	1	.	-17
COC(=O)Cc1ccc(NC(=O)c2ccc(C(C)(C)C)cc2)cc1	59*	.	-4	-3	-13
C[C@H](CO)N1C[C@H](C)[C@H](CN(C)Cc2ccc(Oc3ccccc3)cc2)Oc2c(NC(=O)c3ccc(-c4nccs4)cc3)cccc2C1=O	.	-2	-2	.	-38
CN(C)c1ccc(C(c2ccc(N(C)C)cc2)c2ccc([N+](=O)[O-])cc2)cc1	9	27*	-3	6	.
Cc1ccccc1/C=C\c1nc2ccccc2c(=O)n1Cc1ccccc1	4	.	.	-3	-16
O=C(OCC(=O)N1CCN(c2ccccc2)CC1)c1ccco1	-85	.	2	1	.
CC(C)(C)[C@H]1C=C(C(=O)N2CCN(Cc3ccccc3)CC2)O[C@@H](OCCCCO)C1	4	.	.	.	-15
Oc1ccc(C[C@H]2CN([C@@H](Cc3ccccc3)CN3CCCC3CN3C(=S)NC[C@@H]3Cc3ccccc3)C(=S)N2CC2CCCCC2)cc1 (stereo not given in full)	-6	4	.	.	-11
COC(=O)C1=C(C)N(Cc2ccc(Cl)cc2)C(=S)NC1c1ccc(OC)cc1 (stereo not given)	84*	.	.	.	-4
COc1ccc2c3c(n(C)c2c1)[C@H](CO)N(C(=O)C1CC1)CC31CCN(Cc2cccc(F)c2)CC1	.	26*	4	.	-7
COc1cccc(-c2ccc3c(c2)O[C@H](CN(C)C(C)=O)[C@H](C)CN([C@H](C)CO)S3(=O)=O)c1	2[16.7 µM]	2	-12	.	18
CCCS(=O)(=O)N1CCC(C(=O)N2CCC(Cc3ccccc3)CC2)CC1	.	.	2	0	.
CCOc1ccc(NCc2nnc(SCc3ccccc3Cl)n2-c2ccccc2)cc1	82*	.	.	-1	.
NNc1nc(-c2ccccc2)c2ccccc2n1	-11	0	.	1	44*
CCOc1ccc2nc(NCCNC(=O)Nc3cccc(C)c3)c(C#N)cc2c1	7	.	3	1	320*
CCNC(=S)N1CCN(c2ccc([N+](=O)[O-])cc2)CC1	.	.	1	6	.
O=C(Nc1ccc(N2CCN(C(=O)c3cccs3)CC2)cc1)c1ccco1	7	-1	15	-5	-3
SMILES	HIV Env fusion	AF4-AF9 inh	PGC1a acetyl inh	NSD2 HMT inh	GSIS activator
Cc1c(C)n(CC(O)CNc2ccccc2)c2ccccc12 (stereo not given)	24	26*	.	8	-2
Oc1ccc(/C=C/c2ccc3cccc(O)c3n2)cc1Br	-57	26*	.	-4	-40
Cc1ccc(NC(=O)C2CCC2)cc1S(=O)(=O)N1CCCCCC1	-15	7	-9	-1	-4
CCCCCCCCCCOC(=O)Cn1c(COc2ccc(OC)cc2)[n+](C)c2ccccc21	.	.	.	6	.
CCc1nnc(NC(=O)CSc2ccc(-c3nc4ccccc4[nH]3)cn2)s1	.	.	5	.	.
Cc1cccc(CN2CCN(C3CN(Cc4cn(Cc5ccccc5C(F)(F)F)nn4)S(=O)(=O)C3)CC2)c1 (stereo not given)	12	3	-1	.	-15
COc1ccc(CC(N)c2csc(NC(=O)Nc3ccccc3C(C)C)n2)cc1 (stereo not given)	12	3	-20	4	-30
CCOC(=O)c1c(C)[nH]c(C(=O)COC(=O)c2ccncc2)c1C	.	.	2	2	.
CC1(C)CC(=O)C2=C(C1)N=C1c3ccccc3C(=O)C1C2c1ccc(Cl)cc1 (stereo not given)	.	.	8	-1	.
O=C(c1ccc(Cl)c(Cl)c1)N1CCC(=O)N(C(COCc2ccccc2)Cc2ccccc2)CC1 (stereo not given)	86*	.	13	.	-25
COc1ccccc1N(C)S(=O)(=O)c1ccc(Cl)c(C(=O)NNC(=O)c2ccccc2O)c1	-2	4	10	2	-23
COc1ccc(CCC(C)NCc2ccc(Cl)c(Cl)c2)cc1 (stereo not given)	81*	1	11	-3	0
O=C(C[C@@H]1CC[C@H]2[C@@H](COC[C@H](O)CN2Cc2cccc(C(F)(F)F)c2)O1)NCc1ccc(Cl)cc1	68*[16.7 µM]	1	-3	.	-23
O=C(NCc1ccc(Cl)cc1)C(=O)NCC(c1cccnc1)N1CCN(c2ccc(F)cc2)CC1 (stereo not given)	62*	0	.	1	-20
CCOC(=O)C1=C[C@@H](C(C)(C)C)N(S(=O)(=O)c2ccc(C)cc2)[C@H]1c1cccc(Cl)c1	33	-4	-33	.	6
CC(C)CC#Cc1ccc2c(c1)O[C@H](CN(C)Cc1ccccc1)[C@H](C)CN([C@H](C)CO)S2(=O)=O	8[16.7 µM]	.	-2	.	-13
COc1ccc2c3c(n(C)c2c1)[C@@H](CO)N(Cc1ccccc1F)CC31CCN(CC2CC2)CC1	.	33*	-4	.	-3
CC1=C(C(=O)NC2CCCc3c2cnn3-c2cccc(C)c2C)OCCO1 (stereo not given)	.	1	-3	-1	-28
C=C1CCN([C@H](C(=O)Nc2ccc(OC)cc2)C(C)C)S(=O)(=O)c2ccccc21	7	2	0	.	-8
Cn1c(=O)oc2cc(S(=O)(=O)NCc3ccncc3)ccc21	100*	.	-1	-9	.

Source: PubChem BioAssay
